In all, about 68,000 sequences were measured (“fluorescence intensity (a.u.)”: median about 9,100, highest 2% from about 16,000 on). The list comes from a sample in which the highest values are over-represented; it also holds similar and randomly drawn sequences.

The target in this assay is OsWRKY34 (Oryza sativa, UniProt Q0JBA9 1-250). Description: protein-binding microarray (RPBM); PBS, 2% BSA, 51.3 ng/ul salmon testes DNA, 50 uM zinc acetate, 200 nM TF, 25 C, 1 h; high values mean tight binding. As to conditions: protein: recombinant; tags: N-terminal polyhistidine and DsRed monomer fusion (pET32a); label: CyDye5-dUTP incorporated in the synthesized complementary strand; 3' TTTTT single-stranded linker to array surface; dsDNA, one strand shown. The gist of the method: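 Polyhistidine-tagged DsRed fusions of transcription factors, joined at the N-terminus, were expressed in E. coli BL21-CodonPlus and isolated on Ni–NTA. They were incubated at 200 nM for 1 h at 25 °C on a custom Agilent array, double-stranded and BSA-blocked, in PBS with 2% BSA, salmon testes DNA and 50 µM zinc acetate. The binding signal is per-feature fluorescence intensity (arbitrary units) read on an Axon 4000B scanner after washing.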
Sequence of OsWRKY34 (Q0JBA9 entry or part of it): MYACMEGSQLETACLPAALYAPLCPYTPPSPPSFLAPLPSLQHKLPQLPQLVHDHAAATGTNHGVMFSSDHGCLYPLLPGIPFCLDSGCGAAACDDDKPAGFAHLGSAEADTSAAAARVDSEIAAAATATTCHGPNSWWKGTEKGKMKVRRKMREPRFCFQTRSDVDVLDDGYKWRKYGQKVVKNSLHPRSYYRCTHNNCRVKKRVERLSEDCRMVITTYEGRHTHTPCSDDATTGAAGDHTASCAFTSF
Turning to “AATGTTTGACACCGTTGATTTTTTTAGCACATGTTTCACCCGGAGTCACCTAGTGCAG”, the binding signal is 8960 fluorescence intensity (a.u.).
Next, “GCCGCGCACGCCGTCATCTCTTTTTCGTTCCATACTTCTCCGGAGTCACCTAGTGCAG”: 10700 fluorescence intensity (a.u.).
The figure for “AGGCCATCATCACTTTAGTCTTATTTTCGTCACCATCATCCGGAGTCACCTAGTGCAG” is 10300 fluorescence intensity (a.u.).
Next, “ACACAGCCACACACCAACATGCCCTTCAGGTCTTCACACTCGGAGTCACCTAGTGCAG”: 9550 fluorescence intensity (a.u.); “AGGAGGTGTAGTAGGGTAGTGTAGGAGGTGTAGTGGAGTACGGAGTCACCTAGTGCAG”: 8450 fluorescence intensity (a.u.).
Regarding “TTAGGGGCGGTGGGTGGTTTTCGGCTGGGAAATCGCGGATCGGAGTCACCTAGTGCAG”, the binding signal was 11500 fluorescence intensity (a.u.).
With “AATGGTCAAACACGTATTTAAAAAGTCAACGGTGTCAAACCGGAGTCACCTAGTGCAG”, the binding signal was 14100 fluorescence intensity (a.u.).
The figure for “TTCGTTCCGATTCTTTTTTTTTCATTTGCTATGCATCTTCCGGAGTCACCTAGTGCAG” is 11000 fluorescence intensity (a.u.); for “GGGTCTAACTCTAAGAGTATTGGGTACCCCTTATCGTTAACGGAGTCACCTAGTGCAG” it is 8360 fluorescence intensity (a.u.).
Next, “GCCATTGACAGCGTTGACCAAGTCAGCCGCTCCAGCCTCTCGGAGTCACCTAGTGCAG”: 14200 fluorescence intensity (a.u.).
The figure for “GGAGGGGCGGCGATCGAGCAGAGCAGGGGAGGGAATCCTGCGGAGTCACCTAGTGCAG” is 8310 fluorescence intensity (a.u.).
In the case of “ACCACCGCCGCGGCGGCGTCGCCCACGCCGTGCCGCCCCGCGGAGTCACCTAGTGCAG”, the binding signal is 8160 fluorescence intensity (a.u.).
On to “ACCTGTGCTTGATGGGATGGAAGCTTGGATTAGGTTGGTTCGGAGTCACCTAGTGCAG”, for which the binding signal was 8560 fluorescence intensity (a.u.).
The figure for “ATCCTCATATCGTGTATCCGTATTCGTATCCCCGTATTTGCGGAGTCACCTAGTGCAG” is 8230 fluorescence intensity (a.u.).
Next, “GGTTTCTTCTCATTCTTCTTTTTTTCCTTTTTTCTACACGCGGAGTCACCTAGTGCAG”: 14000 fluorescence intensity (a.u.).
Regarding “AACTTTTTGATATACGCTCGATCATTCATCTTATTGAATACGGAGTCACCTAGTGCAG”, the binding signal was 8030 fluorescence intensity (a.u.).
The figure for “CTTTGTTGTTTTCTTCTGTTAGTGTCTGTATTATTCATTACGGAGTCACCTAGTGCAG” is 9880 fluorescence intensity (a.u.); for “GCTATACATCTTTCCACTACTTCTCCTCAGCTCGCTTTCCCGGAGTCACCTAGTGCAG” it is 8130 fluorescence intensity (a.u.).
As to “TGGGTTTTACGGTTTTACCCTCTCGGGCTTGAGGGGAGAGCGGAGTCACCTAGTGCAG”, the binding signal is 47600 fluorescence intensity (a.u.).
“TGGAGGTGGGGAGGATGCGGGAGAGGGAGGTGATGATGGGCGGAGTCACCTAGTGCAG”: the binding signal was 8790 fluorescence intensity (a.u.).
The figure for “GCCGGCTAAACTGGCTTATTGTACTTGCTCTTACTTGACTCGGAGTCACCTAGTGCAG” is 9430 fluorescence intensity (a.u.).
Next, “TTTGTGTCACTTTTAAACATGTTCACGTCATTATTTTAGTCGGAGTCACCTAGTGCAG”: 9290 fluorescence intensity (a.u.); “CCACCTGCCAGCCTGTACCCACCCCTCCCTACTGTTATACCGGAGTCACCTAGTGCAG”: 8640 fluorescence intensity (a.u.).
Next, “ACCTCGGTAATAAAAGATGATCTAACGTAAAATTTATTATCGGAGTCACCTAGTGCAG”: 23300 fluorescence intensity (a.u.); “CATCAGTTGGCGATTCCCGCTGTATCCTAGAATCTGCTGACGGAGTCACCTAGTGCAG”: 65000 fluorescence intensity (a.u.).
Turning to “CCAGCCCACTGATTCCTCACCGAATTTTTTCATTTTTTTTCGGAGTCACCTAGTGCAG”, the binding signal was 9700 fluorescence intensity (a.u.).
Next, “GTGTTTCCCATGGTTTGCACCAGTCTCCTCTGATGCAGTCCGGAGTCACCTAGTGCAG”: 26400 fluorescence intensity (a.u.); “AGTTTGTTTTTTTTCTGTCCTTGACATGGCCATTTTGTTACGGAGTCACCTAGTGCAG”: 9920 fluorescence intensity (a.u.); “CTCTCTCTCTCTCTCTCTCTCTGCTGTTTTCTGTATCTGACGGAGTCACCTAGTGCAG”: 10100 fluorescence intensity (a.u.).
With “CTGATTCGAACGCAGCCATAGTCACTCTTTCACTCTCACTCGGAGTCACCTAGTGCAG”, the binding signal is 11000 fluorescence intensity (a.u.).
The figure for “ATTTGTGATGTGGATTTGGGGTGTTACTTTGATTTGGGGACGGAGTCACCTAGTGCAG” is 12900 fluorescence intensity (a.u.); for “GAATTAAACTTTGCATGGTTTCTGTTTGGTCAAACTTCTCCGGAGTCACCTAGTGCAG” it is 9130 fluorescence intensity (a.u.); for “TTGAATTTTCAGTTTTCTTGTGCGTGTTTCCTTGTCATTTCGGAGTCACCTAGTGCAG” it is 9140 fluorescence intensity (a.u.).
The figure for “GTGTGGAGGTGGTGGGGAGTGTGAGGAGAGGGAGGGGATGCGGAGTCACCTAGTGCAG” is 18000 fluorescence intensity (a.u.); for “TGGGAGGGTTTCTGATCATCAGCTGTCCTCTTTACCGGCACGGAGTCACCTAGTGCAG” it is 11300 fluorescence intensity (a.u.).
The figure for “CGTATTTTAATATATGACGCCCGCCGTTGACTTTTTGTCTCGGAGTCACCTAGTGCAG” is 27800 fluorescence intensity (a.u.); for “GCGTCTGGGGCCTCGGGCGGCGCGCGCGGGGAGGGGCGTGCGGAGTCACCTAGTGCAG” it is 10500 fluorescence intensity (a.u.); for “TGGTGGGTGCATTGTTGTTCACATTCCGGATCCCTGCATCCGGAGTCACCTAGTGCAG” it is 9220 fluorescence intensity (a.u.).
For the sequence “GCCCCATCCACCGCACCACACGTCTCTTTTTTTCGCGACTCGGAGTCACCTAGTGCAG”, the binding signal is 14600 fluorescence intensity (a.u.).
Take “TCATCAATGTCGACTTCTGTTTTGAAGTCGCTTTTTCATCCGGAGTCACCTAGTGCAG”: the binding signal is 9100 fluorescence intensity (a.u.).
Next, “CGTTTCAAAATATTTAACACCGTTGACTTTTTAGTACGTGCGGAGTCACCTAGTGCAG”: 31100 fluorescence intensity (a.u.); “GCGGTGCAGGGCGGTGGCGGCGGCGGGTGGGGCGGTGGCGCGGAGTCACCTAGTGCAG”: 20900 fluorescence intensity (a.u.).
Consider “CGCCTCCGGCCTCCTCACGCACTGCCGCACCACGTCGCACCGGAGTCACCTAGTGCAG”, for which the binding signal is 9020 fluorescence intensity (a.u.).
The figure for “TTAATTATATGCTAATGGCTAACCTTATTTTACGTATCTTCGGAGTCACCTAGTGCAG” is 8180 fluorescence intensity (a.u.).
The figure for “ATGCACCACTGTTCCTGTCCTGGCTTTGCACAACATCCATCGGAGTCACCTAGTGCAG” is 13300 fluorescence intensity (a.u.).
